From PubChem BioAssay
CHT inh: inhibits the human high affinity choline transporter. AID 488975. Q9GZV3. 310,000 compounds, 0.86% hits. CHT-expressing cells, membrane potential dye, choline response; hits give low values. B-score at 10 µM;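 active = B-score over 3 SD under the library average, and starting fluorescence ratio not unusually high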;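 also: choline stimulus applied at its EC90 after an EC20 pre-addition; B-score computed on integrated fluorescence ratio after choline addition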
Target sequence (Q9GZV3 whole entry, looked up): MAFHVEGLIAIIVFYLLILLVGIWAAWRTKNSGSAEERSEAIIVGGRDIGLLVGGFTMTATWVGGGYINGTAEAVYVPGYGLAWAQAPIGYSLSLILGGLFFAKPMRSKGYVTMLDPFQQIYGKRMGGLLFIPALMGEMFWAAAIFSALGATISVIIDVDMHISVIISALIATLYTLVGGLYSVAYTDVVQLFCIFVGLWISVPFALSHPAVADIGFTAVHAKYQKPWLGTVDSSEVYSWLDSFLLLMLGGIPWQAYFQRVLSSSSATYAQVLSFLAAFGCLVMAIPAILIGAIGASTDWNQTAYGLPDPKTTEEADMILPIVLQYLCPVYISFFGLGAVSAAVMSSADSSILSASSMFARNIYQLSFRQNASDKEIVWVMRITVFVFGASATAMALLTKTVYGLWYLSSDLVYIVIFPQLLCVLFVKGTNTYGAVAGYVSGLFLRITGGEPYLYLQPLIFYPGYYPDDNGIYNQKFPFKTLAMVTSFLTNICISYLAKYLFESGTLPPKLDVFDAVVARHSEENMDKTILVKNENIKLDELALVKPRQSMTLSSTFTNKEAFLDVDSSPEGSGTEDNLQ
ANO1 activ: activators or potentiators of mouse TMEM16A chloride channel; 340,000 compounds, 0.3% hits; AID 623877; Q8BHY3; HEK293 TMEM16A/YFP-H148Q/I152L, iodide quench fluorescence; hits give low values; B-score at 10 µM;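 active = fluorescence-ratio B-score plate-corrected deviation score at least 3 library SD below zero, with starting fluorescence score within 5 deviations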;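 also: channel opened by trigger with iodide after compound preincubation; score built on the fluorescence ratio of max minus min over baseline; more negative score means more quench and so TMEM16A activation or potentiation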
ANO1 block: mouse TMEM16A channel inhibition, primary screen | Q8BHY3 | HEK293 TMEM16A/YFP iodide influx fluorescence, ionomycin | normalized B-score (activity score, 25-100; higher = stronger inhibition) at 10 µM | 310,000 compounds, 1.2% hits;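 active = ratio plate-corrected score three or more library SD toward inhibition, starting fluorescence score within five deviations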;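 also: score derived from kinetic fluorescence span divided by baseline fluorescence per well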
CHT PAM: allosteric activators of human choline transporter CHT | Q9GZV3 | CHT-expressing cells, membrane potential dye, choline EC20; hits give high values; LV-AA mutant CHT in HEK293 cells | B-score at 10 µM | 310,000 compounds, 0.49% hits | AID 488977;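 active = initial fluorescence not abnormally high and integrated response B-score, plate-corrected, over 3 SD above library mean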
CHT block conf: confirmation of human choline transporter CHT inhibitors; shares compounds with CHT inh; CHT-expressing cells, choline membrane potential dye; LV-to-AA substituted CHT, HEK293 cells; CHT activity remaining % of control (hits give low values), % at 10 µM; 2,400 compounds, 70% hits; AID 493221;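 active = choline transporter activity left, mean of duplicates at 10 µM, below buffer-only control mean minus 3 SD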;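 also: depolarization triggered by choline at its EC90 following an EC20 pre-addition; 0% = hemicholinium-3 full block and 100% = buffer-only control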
HEK293 CHT ctr: counter-screen for CHT inhibitors: effect in parental HEK293 cells. AID 493222. membrane potential ratio readout (active if shifted either direction beyond buffer ±3SD; no single direction) at 10 µM. membrane potential dye, choline response; active = decrease or increase beyond buffer ±3SD. shares compounds with CHT inh. 2,400 compounds, 4% hits;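 also: parental cells lack the transporter so any hit is non-specific; ratio is peak minus trough fluorescence over baseline after EC90 choline challenge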
* = called active by the depositor; i = inactive; / = no result shown. This is a sample that favours compounds with a hit; in the whole collection about 2.4% have one here.

SMILES | CHT inh | ANO1 activ | ANO1 block | CHT PAM | CHT block conf | HEK293 CHT ctr
CC1CCN(C(=O)C2CCCN(c3ncnc4c3nc3n4CCCCC3)C2)CC1 (stereo not given) | i | i | i | i | / | /
O=C(O)CCNC1C=CS(=O)(=O)C1 (stereo not given) | -6.2* | i | i | i | i | i
COc1ccc2c(c1)c(C(=O)CNc1nc(C)cs1)c(C)n2C | -5* | i | i | i | 38%* | 2.7*
Cn1c(-c2ccccc2)cnc1SCc1nc2ccccc2c(=O)[nH]1 | -5.3* | i | i | i | 60%* | i
CCn1c(SCc2nc(-c3ccc(OC)c(OC)c3)no2)nnc1-c1cccs1 | -8.6* | i | i | i | 42%* | i
CCCCn1c(N)c(N(CC(C)C)C(=O)Cc2ccc(S(=O)(=O)N3CCOCC3)s2)c(=O)[nH]c1=O | / | -7.5* | / | / | / | /
C#CC[N+]1(CC#Cc2ccc(C)cc2)CCCCC1 | -7* | i | i | i | 43%* | i
CN1CCN(C(=O)CCN2C(=O)S/C(=C/c3ccc(Cl)cc3)C2=O)CC1 | -6.5* | i | i | i | 50%* | i
COc1ccc(C2(C(=O)Nc3ccc(S(=O)(=O)Nc4nc(C)cc(C)n4)cc3)CCCC2)cc1OC | -7.7* | i | i | i | 29%* | i
Cc1nnc2c(-c3ccccc3)nc3ccccc3n12 | i | -16* | i | i | / | /
O=C(CSc1nnc(Cc2ccsc2)o1)c1ccccc1 | -5.2* | i | i | i | 70%* | i
Cc1ccc(S(=O)(=O)N2[C@@H](c3ccccc3)C(C(=O)O)=CC[C@H]2c2cccc(Cl)c2)cc1 | i | i | i | i | / | /
CC(C)CC(=O)Nc1nc(=S)ss1 | -6.8* | i | 100* | i | 40%* | i
COc1ccc(N=c2scc(C)n2CCCN2CCCC2=O)cc1 | i | i | i | i | / | /
COc1ccc(C2=NN(C(=O)CN3CCCCC3)C(c3ccc(C)cc3)C2)cc1 (stereo not given) | i | i | i | i | / | /
O=C(Nc1ccc(F)cc1F)c1ccc2nc(N3CCOCC3)sc2c1 | -11* | i | i | i | i | i
O=C(CN1CCN(S(=O)(=O)c2ccccc2)CC1)Nc1ccc(Cl)c(Cl)c1 | i | i | i | i | / | /
COc1ccccc1C1CCN(C(=O)c2ccccc2)CC1 | i | i | i | i | / | /
CCCN(CC(=O)Nc1ccccc1OC)C(=O)CN1C(=O)NC2(CCCCC2)C1=O | / | i | / | / | / | /
CN1C[C@@H]2C(c3ccc(C(F)(F)F)cc3)C3(c4cccnc4)CC2(C3)[C@H]1c1ccccc1 (stereo not given in full) | -5.2* | i | i | i | 70%* | i
Cc1cc(C)c(C(=O)Nc2ccc(S(=O)(=O)Nc3ccccn3)cc2)c(C)c1 | -14* | i | i | i | 5.0%* | i
CSC(SC)=C(C#N)C(=O)c1ccccc1 | -5* | i | i | i | 37%* | i
COC(=O)Nc1ccc(S(=O)(=O)NNC(=O)c2c(O)c3ccccc3n(C)c2=O)cc1 | -5.8* | i | i | i | 43%* | i
COc1ccccc1N=NC1=C(O)CC(C)(C)CC1=O | -5.5* | i | i | i | i | i
O=C(NCc1cc(C(F)(F)F)cc(C(F)(F)F)c1)C1CC(c2ccc(C(F)(F)F)cc2)=NO1 (stereo not given) | i | i | i | i | / | /
Cc1ccc(NS(=O)(=O)c2cc(C(=O)NCCSc3ccc(C)cc3)ccc2C)cc1 | i | i | i | i | / | /
Cn1c2c(c3ccccc31)CCN1CCC[C@]21c1ccccc1 | -5.1* | i | i | i | i | i
O=C(O)Cc1cn(Cc2cccc(Cl)c2)c2ccccc12 | i | i | i | i | / | /
Cc1cc(C(=O)NC2CCCCC2)c2cc(F)ccc2n1 | i | i | i | i | / | /
CC1(C)Cc2c(c(N3CCCC3)nc3sc(C(=O)Nc4ccccc4)c(N)c23)CO1 | i | i | i | i | / | /
